These results are taken from PubChem BioAssay (NCI).

The panel holds about 83,000 compounds, 20% with a hit somewhere; the sample as a whole holds those more often.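 Growth was measured after 48 h exposure to one concentration of compound in 96-well plates. Values under 10 count as active.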 A number with no mark means an inactive call. The source made the active and inactive calls.

Among the test systems are HCT-15 colon; HT29 colon; SNB-75 CNS; SNB-19 CNS; U251 CNS; PC-3 prostate; SK-MEL-5 melanoma; UACC-62 melanoma; LOX IMVI melanoma; SK-MEL-28 melanoma; EKVX NSCLC; SN12C renal; UO-31 renal; TK-10 renal; ACHN renal; CAKI-1 renal; A498 renal; CCRF-CEM leukemia; MOLT-4 leukemia.
Common to all, as to assay: NCI-60 one-dose screen, 48 h (100 = growth as untreated, 0 = no growth, -100 = all killed)
Conditions in all cases: 10 µM unless noted

In the case of `COc1ccc2c(c1)cn1c3ccc(O)cc3nc(N)c21`, the growth in the test on HCT-15 colon is 18.5%; with HT29 colon, 21.2%; with SNB-75 CNS, 15%; with SNB-19 CNS it was 26.9%; in the test with U251 CNS it was 23.7%; with PC-3 prostate, 19.9%. Moreover, the growth in the test with SK-MEL-5 melanoma was 17.8%; in the test with UACC-62 melanoma, 32.5%; in the test with LOX IMVI melanoma it was 24.2%; with SK-MEL-28 melanoma, 42.6%; with EKVX NSCLC it was 41%; with SN12C renal, 34.6%. The growth with UO-31 renal is 15.6%; in the test on TK-10 renal it was 25.2%; with ACHN renal it was 27.4%; with CAKI-1 renal, 26.9%; in the test with A498 renal, 38.6%; in the test on CCRF-CEM leukemia, 23%. Further, the growth in the test on MOLT-4 leukemia was 18.5%.

`O=C(c1c(F)ccc(NS(=O)(=O)N2CC[C@@H](F)C2)c1F)c1c[nH]c2ncc(-c3cnc(C4CC4)nc3)cc12`: the growth is 44.1% in the test with HCT-15 colon; 3.81% (active) in the test on HT29 colon; 37.7% in the test on SNB-75 CNS; 52.8% in the test with SNB-19 CNS; 42.4% with U251 CNS; 46.5% in the test on PC-3 prostate. Further, the growth with SK-MEL-5 melanoma is 22%; in the test with UACC-62 melanoma, -22.9% (active); in the test with LOX IMVI melanoma, 15.9%; in the test on SK-MEL-28 melanoma, -5.44% (active); in the test on EKVX NSCLC it was 58.5%; in the test on SN12C renal, 48%. The growth is 25.9% with UO-31 renal; 41.7% with TK-10 renal; 34.5% with ACHN renal; 16.7% with CAKI-1 renal; 62.7% in the test on A498 renal; 47.6% in the test with CCRF-CEM leukemia. For the same compound, the growth with MOLT-4 leukemia is 16.3%.

With `COC(=O)Nc1nc2ccc(C(=O)c3ccc(N(C)C4COC4)cc3)cc2[nH]1`, the growth with HCT-15 colon was 12.4%; in the test on HT29 colon, 0.909% (active); in the test with SNB-75 CNS it was 16.4%; in the test with SNB-19 CNS it was 26.9%; with U251 CNS, 17.2%; with PC-3 prostate, 24.2%. Further, the growth was 3.76% (active) with SK-MEL-5 melanoma; 34.3% in the test on UACC-62 melanoma; 20.4% in the test on LOX IMVI melanoma; 56.9% in the test with SK-MEL-28 melanoma; 26.9% with EKVX NSCLC; 30.9% with SN12C renal. The growth in the test with UO-31 renal is 45.3%; in the test on TK-10 renal, 66%; with ACHN renal, 39%; in the test with CAKI-1 renal, 31.2%; in the test with A498 renal, 10%; in the test on MOLT-4 leukemia, 10.5%.

As to `CO[C@H]1C[C@@H]2CC[C@@H](C)[C@@](O)(O2)C(=O)C(=O)N2CCCC[C@H]2C(=O)O[C@H]([C@H](C)C[C@@H]2CC[C@@H](OCCO)[C@H](OC)C2)CC(=O)[C@H](C)/C=C(\C)[C@@H](O)[C@H](OC)C(=O)[C@H](C)C[C@H](C)\C=C/C=C/C=C/1C`, the growth with HCT-15 colon was 53.9%; in the test on HT29 colon, 44.1%; in the test on SNB-75 CNS it was 20.8%; in the test on SNB-19 CNS, 49.5%; in the test with U251 CNS it was 42.7%; in the test on PC-3 prostate, 44.3%. For the same compound, the growth with SK-MEL-5 melanoma was 63.5%; with UACC-62 melanoma it was 40.8%; with LOX IMVI melanoma it was 40.3%; in the test with SK-MEL-28 melanoma, 44%; with EKVX NSCLC, 54.9%; in the test with SN12C renal, 54.3%. Further, the growth is 16.6% in the test on UO-31 renal; 63.8% in the test on TK-10 renal; 48.6% in the test with ACHN renal; 47.6% in the test on CAKI-1 renal; 25.8% in the test on A498 renal; 35% in the test with CCRF-CEM leukemia. The growth in the test with MOLT-4 leukemia is 33.3%.

Regarding `O=C(Nc1cnn2ccc(N3CCC[C@@H]3c3cc(F)ccc3F)nc12)N1CC[C@H](O)C1`, the growth in the test on HCT-15 colon was 92.6%; in the test with HT29 colon, 74.1%; in the test with SNB-75 CNS, 29.1%; in the test with SNB-19 CNS it was 92%; with U251 CNS it was 85.7%; with PC-3 prostate, 89.4%. The growth is 97.8% in the test on SK-MEL-5 melanoma; 99% in the test with UACC-62 melanoma; 80.1% in the test on LOX IMVI melanoma; 109% with SK-MEL-28 melanoma; 99.5% with EKVX NSCLC; 81.1% with SN12C renal. In addition, the growth is 82.8% in the test with UO-31 renal; 99.8% in the test on TK-10 renal; 103% in the test with ACHN renal; 88.3% with CAKI-1 renal; 2.72% (active) with A498 renal; 96.8% with MOLT-4 leukemia.

`CN(C)C/C=C/C(=O)Nc1cc2c(Nc3ccc(F)c(Cl)c3)ncnc2cc1O[C@H]1CCOC1`: the growth in the test with HCT-15 colon was -6.21% (active); in the test on HT29 colon it was -2.13% (active); in the test with SNB-75 CNS, -1.97% (active); in the test on SNB-19 CNS, 8.32% (active); with U251 CNS, -3.99% (active); with PC-3 prostate, 5.5% (active). In addition, the growth in the test with SK-MEL-5 melanoma was -81.4% (active); in the test on UACC-62 melanoma, -42.3% (active); in the test on LOX IMVI melanoma, -73.5% (active); with SK-MEL-28 melanoma, -57.5% (active); with EKVX NSCLC it was 4.87% (active); in the test on SN12C renal it was 3.6% (active). In addition, the growth in the test with UO-31 renal was 12.2%; in the test with TK-10 renal it was -10.4% (active); in the test with ACHN renal, -84.9% (active); in the test on CAKI-1 renal it was 5.36% (active); with A498 renal it was -40.4% (active); in the test with CCRF-CEM leukemia it was 6.13% (active). Also, in the test on MOLT-4 leukemia, the growth was -13.5% (active).
